# PubChem BioAssay
# Several values for one entry are separate records, joined by “and”; a condition that tells them apart may be missing. Identical values can stand only once. Results filed as inconclusive are left out. For part of these data: Entries with a potency or affinity are not part of this list. Activity calls are given as the source filed them. Unless noted, the rule behind the calls is not given here.
# Assays:
# [1] = polyglutamine-triggered caspase-3 activation inhibitors, cell-based (AID 1583); details: polyglutamine-induced caspase-3 activation, cell assay; stronger effect = higher value;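 tested at 10 µM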
# [2] = suppressors of polyQ aggregation in yeast, 75Q-TubU reporter (AID 1593); details: Yeast 75Q polyglutamine aggregation reporter
# [3] = rescue of polyQ-huntingtin neuronal dysfunction in worms, whole organism, C. elegans mechanosensory neurons, N-terminal huntingtin (AID 1599); details: touch response, stronger effect = higher value
# [4] = inhibitors of mitochondrial cytochrome c release, biochemical, purified mitochondria (AID 1603); details: stronger effect = lower value;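 note: mouse liver mitochondria challenged with calcium chloride; signal normalized to the plate average as 100%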
# [5] = inhibitors of polyQ protein aggregation (AID 1604); details: polyglutamine-induced protein aggregation inhibition assay; stronger effect = higher value; tested at 2.5 µM
# [6] = protection against mutant huntingtin cytotoxicity, PC12 cells, LDH release (AID 1610); details: PC12 mutant huntingtin toxicity, final LDH at 4 uM, stronger effect = lower value
# [7] = enhancers of glutamate uptake in motor neurons, MN-1 cell line (AID 1612); details: MN-1 motor neuron cells, stronger effect = higher value;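 note: tested at 1 µM final; 0% = mean of DMSO vehicle wells on each plate; positive means more glutamate uptake than control and negative means less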
# [8] = reducers of polyQ inclusions in PC12 cells, cell-based, NGF-treated PC12, GFPQ80 (AID 1614); details: PC12 NGF-treated GFP-polyQ80 inclusion reduction;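 note: lower means fewer inclusions and 0 means no inclusions at all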
# [9] = suppressors of polyglutamine aggregation in yeast, 75Q-TubH (AID 1616); details: S. cerevisiae 75Q-TubH polyglutamine aggregation suppression; stronger effect = higher value
# [10] = target: ATP-dependent translocase ABCB1 (Homo sapiens) (UniProt P08183); assay: MDR1 (ABCB1) efflux transporter inhibition, cell-based (AID 377; in the data active = fluorescence slope change above about 50%); details: MDR1-expressing cells, fluorescent substrate accumulation slope; stronger effect = higher value; concentration not given here
# [11] = circadian clock period modulators, cell-based, LOPAC library, luminescence reporter (AID 2774); details: circadian reporter cells, at 7 µM, actives lie on both sides;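 note: values are relative to mean of DMSO wells on each plate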
# [12] = hESC survival regulators, cell-based (AID 493140); details: human embryonic stem cell survival screen; stronger effect = higher value;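 note: cells exposed to compounds for four days before counting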
# [13] = mitochondrial permeability transition inhibitors (AID 1580); details: isolated mitochondria, permeability transition inhibition
# [14] = inhibitors of polyQ aggregate elongation, biochemical, solid-phase synthetic aggregates, QA3 (AID 1585); details: biotin-polyQ incorporation; EC50: measured here: elongation inhibition potency; inhibition: at 100 µM, stronger effect = higher value
# [15] = target: Huntingtin (Homo sapiens) (UniProt P42858); assay: inhibitors of mutant Htt aggregation in vitro, dose response, QA1 (AID 1584); details: in vitro mutant huntingtin aggregation assay; confirmation test; at 10 µM; stronger effect = lower value
# [16] = protection of motor neurons from glutamate death, cell-based, TUNEL DNA degradation staining, MNGlu (AID 1594); details: glutamate-induced death, at 1 µM, stronger effect = higher value
# Sequence of ATP-dependent translocase ABCB1 (Homo sapiens) (P08183 whole entry, looked up): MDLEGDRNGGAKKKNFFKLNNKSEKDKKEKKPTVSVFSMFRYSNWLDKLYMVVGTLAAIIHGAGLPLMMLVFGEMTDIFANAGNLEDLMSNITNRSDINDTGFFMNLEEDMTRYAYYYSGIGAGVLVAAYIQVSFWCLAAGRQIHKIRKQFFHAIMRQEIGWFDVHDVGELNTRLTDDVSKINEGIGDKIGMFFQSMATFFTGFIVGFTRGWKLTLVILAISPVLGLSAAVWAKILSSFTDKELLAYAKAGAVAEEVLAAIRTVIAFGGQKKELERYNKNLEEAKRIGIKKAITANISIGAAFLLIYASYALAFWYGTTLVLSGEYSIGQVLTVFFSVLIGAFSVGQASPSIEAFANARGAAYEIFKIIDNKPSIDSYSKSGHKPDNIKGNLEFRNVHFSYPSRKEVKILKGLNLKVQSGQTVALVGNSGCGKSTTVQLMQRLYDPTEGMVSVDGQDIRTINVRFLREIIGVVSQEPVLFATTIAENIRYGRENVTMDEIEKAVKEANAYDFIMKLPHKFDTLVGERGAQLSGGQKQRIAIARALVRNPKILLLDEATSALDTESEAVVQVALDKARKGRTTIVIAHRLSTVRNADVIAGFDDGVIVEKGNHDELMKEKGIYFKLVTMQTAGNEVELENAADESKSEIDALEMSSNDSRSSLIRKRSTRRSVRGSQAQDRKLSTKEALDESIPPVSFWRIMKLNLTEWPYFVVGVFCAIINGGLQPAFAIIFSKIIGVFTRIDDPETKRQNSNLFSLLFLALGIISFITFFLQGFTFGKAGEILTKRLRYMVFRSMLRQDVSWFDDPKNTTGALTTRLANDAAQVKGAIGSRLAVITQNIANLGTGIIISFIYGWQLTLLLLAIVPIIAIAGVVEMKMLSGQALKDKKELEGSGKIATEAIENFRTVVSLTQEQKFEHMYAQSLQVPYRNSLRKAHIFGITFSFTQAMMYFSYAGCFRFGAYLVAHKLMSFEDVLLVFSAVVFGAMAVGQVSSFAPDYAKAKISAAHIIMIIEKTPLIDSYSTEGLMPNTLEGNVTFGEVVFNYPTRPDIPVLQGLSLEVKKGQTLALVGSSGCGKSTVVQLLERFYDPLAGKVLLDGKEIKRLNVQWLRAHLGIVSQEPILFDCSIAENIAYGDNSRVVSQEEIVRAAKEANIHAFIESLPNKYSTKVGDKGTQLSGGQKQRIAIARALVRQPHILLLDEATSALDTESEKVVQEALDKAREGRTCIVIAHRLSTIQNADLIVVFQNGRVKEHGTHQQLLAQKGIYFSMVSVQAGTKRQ
# Sequence of Huntingtin (Homo sapiens) (P42858 whole entry, looked up): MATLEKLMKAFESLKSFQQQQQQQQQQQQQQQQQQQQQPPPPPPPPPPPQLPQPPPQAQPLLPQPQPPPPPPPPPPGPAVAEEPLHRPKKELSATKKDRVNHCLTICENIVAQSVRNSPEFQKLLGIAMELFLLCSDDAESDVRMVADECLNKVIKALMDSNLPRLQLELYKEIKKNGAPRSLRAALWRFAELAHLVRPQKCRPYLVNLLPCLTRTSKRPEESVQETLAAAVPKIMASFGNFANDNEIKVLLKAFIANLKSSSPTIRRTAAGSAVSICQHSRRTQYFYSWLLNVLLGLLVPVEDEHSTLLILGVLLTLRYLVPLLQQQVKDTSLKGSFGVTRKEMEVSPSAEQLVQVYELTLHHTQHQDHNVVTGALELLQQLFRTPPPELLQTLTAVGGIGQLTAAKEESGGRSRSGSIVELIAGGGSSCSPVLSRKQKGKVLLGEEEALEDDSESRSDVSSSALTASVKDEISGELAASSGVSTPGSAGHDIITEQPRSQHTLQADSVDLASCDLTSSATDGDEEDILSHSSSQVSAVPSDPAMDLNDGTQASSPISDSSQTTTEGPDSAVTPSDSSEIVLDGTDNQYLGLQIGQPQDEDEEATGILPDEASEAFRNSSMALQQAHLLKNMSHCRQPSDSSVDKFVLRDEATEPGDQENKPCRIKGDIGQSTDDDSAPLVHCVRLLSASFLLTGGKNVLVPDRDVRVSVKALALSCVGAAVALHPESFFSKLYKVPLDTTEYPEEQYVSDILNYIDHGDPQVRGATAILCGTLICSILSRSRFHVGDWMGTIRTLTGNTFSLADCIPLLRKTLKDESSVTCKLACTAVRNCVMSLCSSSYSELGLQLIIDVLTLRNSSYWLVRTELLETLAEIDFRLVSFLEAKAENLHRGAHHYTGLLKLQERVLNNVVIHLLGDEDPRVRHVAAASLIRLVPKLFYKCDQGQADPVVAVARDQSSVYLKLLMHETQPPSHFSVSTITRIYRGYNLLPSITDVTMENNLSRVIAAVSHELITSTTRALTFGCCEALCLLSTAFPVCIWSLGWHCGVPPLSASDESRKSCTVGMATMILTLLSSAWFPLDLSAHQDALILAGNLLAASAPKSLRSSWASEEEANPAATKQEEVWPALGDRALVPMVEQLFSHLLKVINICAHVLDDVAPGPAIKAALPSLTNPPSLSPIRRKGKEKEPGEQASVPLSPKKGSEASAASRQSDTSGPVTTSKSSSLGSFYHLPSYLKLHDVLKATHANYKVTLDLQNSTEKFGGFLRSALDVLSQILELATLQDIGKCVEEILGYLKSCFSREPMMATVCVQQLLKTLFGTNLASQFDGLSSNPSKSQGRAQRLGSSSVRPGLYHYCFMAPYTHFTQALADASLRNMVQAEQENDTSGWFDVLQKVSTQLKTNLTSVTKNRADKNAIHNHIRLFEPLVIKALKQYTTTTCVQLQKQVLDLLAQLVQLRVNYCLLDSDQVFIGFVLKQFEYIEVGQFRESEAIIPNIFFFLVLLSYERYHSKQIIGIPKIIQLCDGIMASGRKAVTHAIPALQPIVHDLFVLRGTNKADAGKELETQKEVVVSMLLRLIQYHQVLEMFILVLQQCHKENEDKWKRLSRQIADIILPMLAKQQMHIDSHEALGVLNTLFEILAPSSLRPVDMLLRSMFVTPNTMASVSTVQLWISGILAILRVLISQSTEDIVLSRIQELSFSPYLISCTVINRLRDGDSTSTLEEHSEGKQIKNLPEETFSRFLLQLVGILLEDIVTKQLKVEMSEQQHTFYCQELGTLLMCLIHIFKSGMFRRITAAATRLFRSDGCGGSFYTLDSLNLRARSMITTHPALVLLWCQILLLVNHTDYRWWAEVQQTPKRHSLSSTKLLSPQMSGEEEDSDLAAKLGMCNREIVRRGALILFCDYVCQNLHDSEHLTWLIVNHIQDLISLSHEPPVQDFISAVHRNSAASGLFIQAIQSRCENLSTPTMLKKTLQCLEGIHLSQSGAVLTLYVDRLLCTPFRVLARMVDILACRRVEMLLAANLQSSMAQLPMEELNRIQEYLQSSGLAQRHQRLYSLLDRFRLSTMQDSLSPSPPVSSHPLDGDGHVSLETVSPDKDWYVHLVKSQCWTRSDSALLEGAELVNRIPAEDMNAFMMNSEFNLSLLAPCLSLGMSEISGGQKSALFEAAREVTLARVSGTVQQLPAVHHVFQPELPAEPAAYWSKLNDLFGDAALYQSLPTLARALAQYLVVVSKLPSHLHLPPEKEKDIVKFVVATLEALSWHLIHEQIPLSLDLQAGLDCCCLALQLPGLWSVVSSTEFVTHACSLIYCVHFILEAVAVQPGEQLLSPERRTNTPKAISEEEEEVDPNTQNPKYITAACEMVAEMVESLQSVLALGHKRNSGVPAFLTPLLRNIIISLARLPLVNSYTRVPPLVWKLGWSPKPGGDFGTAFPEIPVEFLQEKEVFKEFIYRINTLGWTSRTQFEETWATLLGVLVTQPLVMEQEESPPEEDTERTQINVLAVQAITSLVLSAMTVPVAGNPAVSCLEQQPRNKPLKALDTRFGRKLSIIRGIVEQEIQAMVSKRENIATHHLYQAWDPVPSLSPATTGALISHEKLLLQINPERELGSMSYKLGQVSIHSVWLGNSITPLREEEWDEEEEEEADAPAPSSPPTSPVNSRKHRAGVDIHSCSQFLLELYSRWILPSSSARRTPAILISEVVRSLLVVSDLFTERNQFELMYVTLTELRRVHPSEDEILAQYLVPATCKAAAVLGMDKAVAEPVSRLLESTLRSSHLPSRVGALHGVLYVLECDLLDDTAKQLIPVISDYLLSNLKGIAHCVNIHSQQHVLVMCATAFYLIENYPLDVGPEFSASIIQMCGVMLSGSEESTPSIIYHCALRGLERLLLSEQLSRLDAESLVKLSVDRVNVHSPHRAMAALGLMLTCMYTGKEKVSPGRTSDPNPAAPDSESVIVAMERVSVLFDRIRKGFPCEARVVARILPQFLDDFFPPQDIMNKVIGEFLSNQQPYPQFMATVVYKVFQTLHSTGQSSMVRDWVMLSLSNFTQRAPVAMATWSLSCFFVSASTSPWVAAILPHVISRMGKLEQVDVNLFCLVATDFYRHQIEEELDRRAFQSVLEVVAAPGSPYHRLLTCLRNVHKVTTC
Compound,inhibition [1],score [2],rescue above control [3],cytochrome c release ratio [4],inhibition of aggregation [5],normalised LDH release [6],glutamate uptake change [7],inclusion score [8],aggregation suppression score [9],fluorescence slope change [10],period change [11],survival [12],EC50 [13],EC50 [14] [µM],inhibition [14],aggregation ratio [15],protection [16]
CC(=O)Nc1ccc(S(=O)(=O)Nc2ccc([N+](=O)[O-])cc2)cc1,15.7%,1.4,-10.3,1.02,15.7%,0.673,20.4%,2,1.23,–,–,–,–,–,–,–,–
O=C(O)c1ccccc1O,11.5%,0.77,-5.04,0.97,56.1%,–,15.9%,2,0.863,–,–,–,–,–,–,–,–
O=NN(CCCl)C(=O)NCCCl,-31.5%,0.3,5.39,0.91,72.2%,0.621,5.94%,–,0.185,11.5% (inactive),0.115 h (inactive),–,–,–,–,–,–
COc1cccc(OC)c1C(=O)N[C@@H]1C(=O)N2[C@@H]1SC(C)(C)[C@@H]2C(=O)O,11.5%,1.48,-12.3,0.93,45.9%,–,17.4%,2,1.05,–,–,–,–,–,–,–,–
NC(=O)N/N=C/c1ccc([N+](=O)[O-])o1,21.9%,1.11,14.1,1.45,74.9%,0.973,16.7%,2,0.831,–,–,16.2 (inactive),–,–,–,–,–
Cc1ccc(C(=O)C(C)CN2CCCCC2)cc1 (configuration not stated),-24.9%,0.57,-2.41,0.96,37.2%,0.861,-0.03%,1.5,0.367,–,–,–,–,–,–,–,–
Nc1c(Br)cc(Br)cc1CNC1CCC(O)CC1 (configuration not stated),-21.8%,1.12,-1.56,1.08,54.5%,0.856,5.04%,2,1.15,57.2% (active),–,4.58 (inactive),–,–,–,–,–
O=C1OCCN1/N=C/c1ccc([N+](=O)[O-])o1,4.31%,0.66,4.89,1.17,27%,–,4.62%,2,0.223,–,–,–,–,–,–,–,–
CC(=O)OCC(COC(C)=O)OC(C)=O,0.15%,1.44,-1.97,1.1,72.7%,–,-13.9%,2,1.25,–,–,–,–,–,–,–,–
O=C(O)c1cc(=O)c2ccccc2o1,6.16%,1.58,-0.59,0.94,87.2%,–,2.44%,2,1.45,–,–,–,–,–,–,–,–
CC1(C)S[C@@H]2[C@H](NC(=O)C(C(=O)O)c3ccccc3)C(=O)N2[C@H]1C(=O)O (some centres not stated),9.67%,1.9,-7.2,0.95,60.9%,–,7.16%,2,1.65,–,–,–,–,–,–,–,–
Oc1c(Cl)cc(Cl)cc1Sc1cc(Cl)cc(Cl)c1O,-9.02%,-0.24,9.15,0.74,-7.69%,1.06,-39%,–,0.0465,–,–,–,0.3 µM (active),–,–,–,–
Cc1c(C(N)=O)cc([N+](=O)[O-])cc1[N+](=O)[O-],-1.96%,1.25,5.37,1.17,82.7%,–,-10.4%,2,0.968,–,–,–,–,–,–,–,–
OC[C@H]1O[C@@H](O[C@@H]2[C@@H](CO)O[C@](O)(CO)[C@H]2O)[C@H](O)[C@@H](O)[C@H]1O,-7.91%,1.23,-9.67,1.19,51.2%,–,8.9%,2,0.924,–,–,–,–,–,–,–,–
O=C(O)c1ccc(S(=O)(=O)N(Cl)Cl)cc1,18.5%,1.25,8.13,0.74,56.3%,–,-1.46%,2,1.13,–,–,–,–,–,–,–,–
Cc1ccc(C(C)C)cc2c(C)ccc1-2,0.23%,-2.73,1.94,3.4,30.6%,–,4.08%,–,-1.39,–,–,–,–,57,73.4% (active),–,–
CN(C)c1ccc(C(=C2C=CC(=[N+](C)C)C=C2)c2ccc(N(C)C)cc2)cc1,60.7%,-6.36,0,1.35,16.7%,0.824,-15.7%,–,-1.97,–,–,–,–,–,–,–,–
CCN(CC)CCNc1ccc(CO)c2sc3ccccc3c(=O)c12,2.1%,1.79,-7.32,1.54,91.6%,0.8,14.7%,–,0.977,-2.7% (inactive),–,1.33 (inactive),–,71,82.8% (active),–,–
NC(=O)NC(=O)Cc1ccccc1,24.8%,1.34,-4.86,1.02,4.16%,–,-11.7%,2,1.17,–,–,–,–,–,–,–,–
Cc1cc(=O)[nH]c(=S)[nH]1,-32.8%,1.08,-4.23,0.82,69.4%,–,14.6%,2,1.02,–,–,–,–,–,–,–,–
C=Cc1c(C)c2cc3[nH]c(cc4nc(cc5nc(cc1[nH]2)C(C)=C5CCC(=O)O)C(CCC(=O)O)=C4C)c(C)c3C=C,39.5%,0.75,–,1.37,77.5%,–,5.14%,–,0.995,–,-0.02 h (inactive),–,–,106,59% (active),0.595,–
CO[C@@H]1[C@@H](OC(N)=O)[C@@H](O)[C@H](Oc2ccc3c(O)c(NC(=O)c4ccc(O)c(CC=C(C)C)c4)c(=O)oc3c2C)OC1(C)C,-0.61%,1.59,-8.05,0.96,-73.2%,–,-19%,2,0.623,–,–,–,–,–,–,–,–

Compound,inhibition [1],score [2],rescue above control [3],cytochrome c release ratio [4],inhibition of aggregation [5],normalised LDH release [6],glutamate uptake change [7],inclusion score [8],aggregation suppression score [9],fluorescence slope change [10],period change [11],survival [12],EC50 [13],EC50 [14] [µM],inhibition [14],aggregation ratio [15],protection [16]
Cc1cc(C2CCCCC2)n(O)c(=O)c1,60.9%,0.13,6.29,0.91,72.2%,0.668,-12%,–,0.0349,–,–,0.667 (inactive),–,–,–,–,–
C[N+](C)(C)CCOC(N)=O,19.3%,1.38,2.63,0.77,60.9%,0.399,-6.66%,2,1.67,12.8% (inactive),0.05 h (inactive),4.67 (inactive),–,–,–,–,–
C=C1c2cccc(O)c2C(O)=C2C(=O)[C@]3(O)C(O)=C(C(N)=O)C(=O)[C@@H](N(C)C)[C@@H]3[C@@H](O)[C@H]12,-86.7%,0.99,0,0.49,29.5%,–,-2.5%,1,0.29,–,–,4.33 (inactive),–,132,60% (active),–,–
NS(=O)(=O)c1cc2c(cc1Cl)NC(CSCc1ccccc1)=NS2(=O)=O,25.2%,1.43,-12.2,1.07,47.9%,–,-3.22%,2,1.51,78.4% (active),–,3.08 (inactive),–,–,–,–,57% (active)
CO[C@@]1(NC(=O)C(C(=O)O)c2ccc(O)cc2)C(=O)N2C(C(=O)O)=C(CSc3nnnn3C)CO[C@@H]21 (some centres not stated),10.7%,1.04,12.8,0.83,72.2%,–,0.13%,1,1.14,63.7% (active),–,6.42 (inactive),–,2,91.1% (active),–,–
CC(NCCC(c1ccccc1)c1ccccc1)c1ccccc1 (configuration not stated),36.8%,1.04,0,0.33,-3.7%,1.14,-8.71%,–,1.16,200% (active),–,3.08 (inactive),–,–,–,–,–
OCc1ccccc1O,-8.47%,1.17,12.8,0.81,67.8%,–,16.3%,2,1.11,–,–,–,–,–,–,–,–
C[C@H]1c2cccc(O)c2C(O)=C2C(=O)[C@]3(O)C(O)=C(C(N)=O)C(=O)[C@@H](N(C)C)[C@@H]3[C@@H](O)[C@@H]21,-6.11%,0.83,0,0.35,64.1%,0.903,-7.42%,0.5,0.446,–,-0.14 h (inactive),–,–,–,–,–,–
O=C1c2cccc(O)c2C(=O)c2c(O)cccc21,-36.4%,-0.3,-2,1.21,58.9%,–,-10.8%,2,0.219,–,–,–,–,–,–,–,–
O=C(CCBr)N1CCN(C(=O)CCBr)CC1,-31.6%,0.93,9.78,0.86,52.8%,–,17.8%,2,0.931,–,–,–,–,–,–,–,–
O=C1c2c(O)cccc2Cc2cccc(O)c21,18.6%,1.5,0.38,0.41,37.9%,–,5.46%,2,1.2,–,–,–,–,–,–,0.75,–
Cc1nnc(NS(=O)(=O)c2ccc(N)cc2)s1,18.6%,1.23,-5.75,1.01,68.2%,–,17.5%,2,1.24,9.7% (inactive),–,5.75 (inactive),–,–,–,–,35% (active)
CN1CCCN=C1COC(=O)C(O)(c1ccccc1)C1CCCCC1 (configuration not stated),21.6%,1.24,4.84,0.8,60.8%,–,10.4%,2,1.26,–,–,–,–,–,–,–,–
O=C(Nc1ccc([N+](=O)[O-])cc1Cl)c1cc(Cl)ccc1O,63.3%,1.5,-13,0.91,41.7%,-0.146,-52.2%,–,0.882,–,0.06 h (inactive),1.67 (inactive),–,–,–,–,–
O=C(N[C@H](CO)[C@H](O)c1ccc([N+](=O)[O-])cc1)C(Cl)Cl,-3.82%,1,-3.71,0.72,55%,–,7.27%,2,1.2,–,–,–,–,–,–,–,–
Oc1c(Cl)cc(Cl)c(Cl)c1Cc1c(O)c(Cl)cc(Cl)c1Cl,5.38%,-1.67,-6.64,0.45,91.6%,0.936,-31.4%,–,-0.244,–,–,–,0.3 µM (active),–,–,–,–
CCC(=O)c1c(O)cc(O)cc1O,6.37%,0.94,-3.67,1.29,38.9%,–,-10.7%,2,1.29,–,–,–,–,–,–,–,–
S=P(N1CC1)(N1CC1)N1CC1,8.19%,0.94,-0.95,0.82,63.2%,–,2.63%,1.5,0.449,–,–,–,–,–,–,–,–
O=C(O)P(=O)(O)O,-16.3%,1.28,9.34,0.68,30.6%,–,-1.79%,2,1.5,–,–,–,–,–,–,–,–
O=c1cc(CO)occ1O,12%,1.29,10.1,0.94,21.8%,–,5.22%,2,1.36,–,–,–,–,–,–,–,–
CC(=O)Nc1ccccc1,14.3% and 16.3%,1.29 and 1.35,-5.57 and 2.9,1.36 and 1.09,42.4% and 85.9%,–,3.38% and -12.1%,2,1.6 and 1.51,–,–,–,–,–,–,–,–
